Assay results reported in PubChem BioAssay (Tox21).
Results filed as inconclusive are left out. Active and inactive are the calls of the source. Unless noted, calls come from the whole dose curve; as a rule, active = well fitted curve in the direction sought with a large enough effect in the repeat runs; inconclusive = weak or mixed curves; inactive = no such curve, though single readings can be large; an effect the other way counts as inactive or inconclusive.

Key:
[1] = qHTS assay to identify small molecule agonists of the peroxisome proliferator-activated receptor delta (PPARd) signaling pathway - cell viability counter screen (AID 743211); note: nearly all actives have a fitted effect of over 55% in size
Summary of the method: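 qHTS cell viability: PPARd-bla HEK293H; 17 h cpd, 37C; CellTiter-Glo, luminescence at 30 min RT.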

[2] = biological target: Peroxisome proliferator-activated receptor delta (Homo sapiens) (UniProt Q03181); test: qHTS assay to identify small molecule agonists of the peroxisome proliferator-activated receptor delta (PPARd) signaling pathway (AID 743212; calls by dose curve)
Summary of the method: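 GeneBLAzer PPARd UAS-bla HEK293H cells (beta-lactamase reporter under UAS control), plated and rested 5 h at 37 C, then exposed to compounds in DMSO at 37 C; LiveBLAzer B/G FRET substrate added, 2 h room temperature, fluorescence read.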

[3] = qHTS assay to identify small molecule antagonists of the peroxisome proliferator-activated receptor delta (PPARd) signaling pathway - cell viability counter screen (AID 743213); note: nearly all actives have a fitted effect of over 50% in size
Summary of the method: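 Cytotoxicity counter screen: CellTiter-Glo luminescence read 30 min after addition, in the same wells as the reporter assay. There, PPARd UAS-bla HEK293H cells (3000/well) were treated 17 h at 37 C with compound and 300 nM L165041.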

[4] = biological target: Peroxisome proliferator-activated receptor delta (Homo sapiens) (UniProt Q03181); test: qHTS assay to identify small molecule antagonists of the peroxisome proliferator-activated receptor delta (PPARd) signaling pathway (AID 743215; active = well fitted inhibition curve with a large enough effect in the signal ratio in the repeat runs, not every such curve was filed as active; the % refers to the signal ratio;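 note: cells stimulated with agonist L165041 at 300 nM final during compound exposure; series mostly up to about 62 µM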)
Summary of the method: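 Antagonist-mode beta-lactamase reporter screen: HEK293H cells with UAS-bla under PPARd control, stimulated by 300 nM L165041 (final) alongside test compound for 17 h at 37 C, then FRET fluorescence after 2 h substrate incubation.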

[5] = qHTS assay to identify small molecule agonists of the farnesoid-X-receptor (FXR) signaling pathway - cell viability counter screen (AID 743218); note: nearly all actives have a fitted effect of over 45% in size
Summary of the method: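 In GeneBLAzer FXR-UAS-bla HEK 293T cells, compounds act for 16 h at 37 C. Cell viability is then scored in the reporter wells by CellTiter-Glo, 30 min at RT, luminescence.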

[6] = qHTS assay to identify small molecule antagonists of the farnesoid-X-receptor (FXR) signaling pathway - cell viability counter screen (AID 743221; active = well fitted cell-killing curve with a large enough effect in the repeat runs, not every such curve was filed as active; note: nearly all actives have a fitted effect of over 50% in size)
Summary of the method: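 After a 5 h settling period, FXR-bla HEK 293T cells receive compound and chenodeoxycholic acid (50 uM final) and incubate 16 h at 37 C; CellTiter-Glo luminescence, read after 30 min at room temperature, reports cell viability.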

[7] = biological target: Vitamin D3 receptor (Homo sapiens) (UniProt P11473); test: qHTS assay to identify small molecule agonists of the vitamin D receptor (VDR) signaling pathway (AID 743222; calls by dose curve)
Summary of the method: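 Agonist activity measured in VDR-bla reporter cells. Exposure 16 h, 37C, 5% CO2; detection by B/G FRET substrate, 2 h RT.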

[8] = biological target: Vitamin D3 receptor (Homo sapiens) (UniProt P11473); test: qHTS assay to identify small molecule antagonists of the vitamin D receptor (VDR) signaling pathway (AID 743223; active = well fitted inhibition curve with a large enough effect in the signal ratio in the repeat runs, not every such curve was filed as active; the % refers to the signal ratio)
Summary of the method: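 Reporter line VDR-bla; stimulus 1alpha,25-(OH)2 vitamin D3, 3 nM final; compound co-addition, 16 h 37C/5% CO2; LiveBLAzer B/G substrate 2 h RT; fluorescence intensity.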

[9] = biological target: Bile acid receptor (Homo sapiens) (UniProt Q96RI1); test: qHTS assay to identify small molecule antagonists of the farnesoid-X-receptor (FXR) signaling pathway (AID 743217; active = well fitted inhibition curve with a large enough effect in the signal ratio in the repeat runs, not every such curve was filed as active; the % refers to the signal ratio)
Summary of the method: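 Beta-lactamase reporter under UAS control in HEK 293T cells; compound exposure 16 h at 37 °C in the presence of chenodeoxycholic acid (50 uM final); signal from B/G FRET substrate after 2 h at room temperature.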

[10] = biological target: Bile acid receptor (Homo sapiens) (UniProt Q96RI1); test: qHTS assay to identify small molecule agonists of the farnesoid-X-receptor (FXR) signaling pathway (AID 743220; active = well fitted activation curve with a large enough effect in the signal ratio in the repeat runs, not every such curve was filed as active; the % refers to the signal ratio)
Summary of the method: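 Beta-lactamase reporter under UAS control in GeneBLAzer FXR HEK 293T cells (5000/well) measured with LiveBLAzer FRET substrate after 2 h at room temperature. Compound exposure lasted 16 h at 37C.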

Measured: Potency

Peroxisome proliferator-activated receptor delta (Homo sapiens), sequence (Q03181 whole entry, looked up): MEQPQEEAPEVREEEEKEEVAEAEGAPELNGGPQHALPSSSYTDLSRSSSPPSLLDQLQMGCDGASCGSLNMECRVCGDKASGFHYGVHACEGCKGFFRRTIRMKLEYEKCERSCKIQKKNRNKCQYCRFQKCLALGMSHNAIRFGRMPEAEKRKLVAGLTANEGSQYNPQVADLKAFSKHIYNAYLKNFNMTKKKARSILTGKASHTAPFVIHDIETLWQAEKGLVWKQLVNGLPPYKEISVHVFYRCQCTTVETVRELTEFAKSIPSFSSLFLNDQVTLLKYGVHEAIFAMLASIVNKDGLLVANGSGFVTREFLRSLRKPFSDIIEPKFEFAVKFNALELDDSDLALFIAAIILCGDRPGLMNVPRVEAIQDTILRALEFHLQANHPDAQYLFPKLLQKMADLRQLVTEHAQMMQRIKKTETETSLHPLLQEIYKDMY
Bile acid receptor (Homo sapiens), sequence (Q96RI1 whole entry, looked up): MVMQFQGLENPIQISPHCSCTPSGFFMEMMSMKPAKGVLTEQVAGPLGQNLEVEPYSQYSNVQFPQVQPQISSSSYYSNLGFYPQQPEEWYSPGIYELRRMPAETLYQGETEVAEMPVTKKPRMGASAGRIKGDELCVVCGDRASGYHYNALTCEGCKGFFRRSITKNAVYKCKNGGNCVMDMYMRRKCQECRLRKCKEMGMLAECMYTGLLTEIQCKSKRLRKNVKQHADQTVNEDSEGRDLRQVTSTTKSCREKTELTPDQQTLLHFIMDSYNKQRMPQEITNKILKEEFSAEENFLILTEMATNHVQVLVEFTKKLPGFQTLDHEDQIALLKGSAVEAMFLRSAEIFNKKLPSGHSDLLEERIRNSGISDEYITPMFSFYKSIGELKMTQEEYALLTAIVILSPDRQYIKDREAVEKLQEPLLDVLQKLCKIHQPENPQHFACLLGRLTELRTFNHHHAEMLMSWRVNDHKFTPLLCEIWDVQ
Vitamin D3 receptor (Homo sapiens), sequence (P11473 whole entry, looked up): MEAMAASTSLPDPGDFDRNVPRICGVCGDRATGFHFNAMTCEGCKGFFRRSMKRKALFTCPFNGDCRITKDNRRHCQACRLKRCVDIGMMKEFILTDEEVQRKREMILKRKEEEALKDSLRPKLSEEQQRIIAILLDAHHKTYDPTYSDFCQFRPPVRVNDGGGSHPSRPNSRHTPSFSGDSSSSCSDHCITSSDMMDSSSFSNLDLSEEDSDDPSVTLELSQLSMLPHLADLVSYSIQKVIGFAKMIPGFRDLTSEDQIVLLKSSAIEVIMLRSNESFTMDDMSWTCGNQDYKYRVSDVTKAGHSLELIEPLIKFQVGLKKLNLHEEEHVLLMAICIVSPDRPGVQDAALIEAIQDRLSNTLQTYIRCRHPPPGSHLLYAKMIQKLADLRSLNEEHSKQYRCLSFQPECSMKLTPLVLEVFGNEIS

COCC(=O)O
inactive: [1] | [2] | [3] | [4] | [5] | [6] | [7] | [8]

NC(=O)/N=N/C(N)=O
inactive: [1] | [2] | [3] | [4] | [9] | [5] | [10] | [6] | [7] | [8]

O=[N+]([O-])c1cc(N(CCO)CCO)ccc1NCCO
inactive: [1] | [2] | [3] | [4] | [5] | [6] | [7] | [8]

CC(C)Cc1ccccc1
inactive: [1] | [2] | [3] | [4] | [5] | [6]

O=c1c(-c2ccc(O)cc2)coc2cc(O)ccc12
inactive: [1] | [2] | [3] | [4] | [5] | [10] | [6]

c1ccc2[nH]cnc2c1
inactive: [1] | [2] | [3] | [4] | [9] | [5] | [10] | [6] | [7] | [8]

CCCCNC(N)=O
inactive: [1] | [2] | [3] | [4] | [9] | [5] | [10] | [6] | [7] | [8]

CCCCOCCO
inactive: [1] | [2] | [3] | [4] | [9] | [5] | [10] | [6] | [7] | [8]

O=S(=O)(O)c1cc(S(=O)(=O)O)c2c(N=Nc3ccccc3)c(O)ccc2c1
inactive: [1] | [2] | [3] | [4] | [9] | [5] | [10] | [6] | [7] | [8]

O=C(O)c1ccc([N+](=O)[O-])cc1
inactive: [1] | [2] | [3] | [4] | [9] | [5] | [10] | [6] | [7] | [8]

Nc1cc(-c2ccncc2)c[nH]c1=O
inactive: [1] | [2] | [3] | [4] | [5] | [6] | [7]

CCCCC(CC)COC(=O)CCCCCCCC(=O)OCC(CC)CCCC (configuration not stated)
inactive: [1] | [3] | [4] | [9] | [5] | [10] | [6]

Oc1ccc(OCc2ccccc2)cc1
inactive: [1] | [3] | [4] | [9] | [5] | [10] | [6] | [7] | [8]

OCC1CCCO1 (configuration not stated)
inactive: [1] | [3] | [4] | [9] | [5] | [10] | [6] | [7] | [8]

Cc1cc(=O)[nH]c(C(C)C)n1
inactive: [1] | [2] | [3] | [4] | [9] | [5] | [10] | [6] | [7] | [8]

O=C(O)c1cc(-c2ccccc2)nc2ccccc12
inactive: [1] | [2] | [4] | [9] | [5] | [10] | [6] | [7] | [8]

O=C(Cl)c1c(Cl)c(Cl)c(C(=O)Cl)c(Cl)c1Cl
inactive: [1] | [3] | [4] | [9] | [5] | [10] | [6]

CCc1ccccc1O
inactive: [1] | [3] | [4] | [9] | [5] | [10] | [6] | [7] | [8]

O=C(c1cc(O)c(O)c(O)c1)c1ccc(O)c(O)c1O
inactive: [1] | [3] | [4] | [9] | [5] | [10] | [6] | [7] | [8]

C=C(C)C(=O)OCC(CC)(COC(=O)C(=C)C)COC(=O)C(=C)C
inactive: [1] | [3] | [4] | [9] | [5] | [10] | [6]

O=C1O[C@H](CO)[C@@H](O)[C@H](O)[C@H]1O
inactive: [1] | [3] | [4] | [9] | [5] | [10] | [6] | [7] | [8]

CS(=O)(=O)c1ccc([C@@H](O)[C@@H](CO)NC(=O)C(Cl)Cl)cc1
inactive: [1] | [2] | [3] | [4] | [5] | [6] | [7] | [8]

CCc1ccc(O)cc1
inactive: [1] | [2] | [3] | [4] | [5] | [6] | [7] | [8]
